Assay outcomes: PubChem, National Center for Advancing Translational Sciences (NCATS)
Shown are actives, neighbours in structure and some others; about 1.7% of the full set was active somewhere.
ALOX15 inhib = 15-hLO (ALOX15) enzyme inhibition | purified 15hLO-1, xylenol orange hydroperoxide absorbance | Potency, µM (series often up to 57.1 µM), actives largely listed as inhibitors | 1.4% of 74,000 active; also: nearly all actives have a fitted effect of over 55% in size
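Inhibition is scored from a chromogenic endpoint. After 15 min enzyme-compound contact, arachidonic acid (50 uM final) reacts 6 min with 40 nM 15hLO-1 at room temperature, then Fe-XO reagent is added for 30 min and absorbance ratio recorded.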
Casp7 inh = allosteric or competitive inhibitors of human caspase-7. P55210. recombinant caspase-7, Ac-DEVD-AFC fluorescence rate. Potency, µM (top dose mostly 57.5 µM), most hits filed as inhibitors. 0.02% of 75,000 active. AID 889; active = well fitted inhibition curve with a large enough effect in the main read-out, with a control signal flat, not every such curve was filed as active; inconclusive = small, poorly fitted or top-dose-only effect, or a change in a side signal
Target sequence (P55210 24-198 limits assumed): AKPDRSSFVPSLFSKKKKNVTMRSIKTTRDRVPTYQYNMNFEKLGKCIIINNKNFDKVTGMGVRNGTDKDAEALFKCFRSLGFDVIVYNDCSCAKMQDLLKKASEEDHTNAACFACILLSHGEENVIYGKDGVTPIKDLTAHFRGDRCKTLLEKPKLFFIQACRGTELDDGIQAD
Target sequence (P55210 207-303 limits assumed): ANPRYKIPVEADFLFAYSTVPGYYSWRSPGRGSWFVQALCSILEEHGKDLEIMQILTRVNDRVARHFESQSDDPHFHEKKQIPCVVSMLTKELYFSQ
Caspase-1 inhib = caspase-1 (human) inhibition, allosteric or competitive; P29466; Caspase-1 enzyme, Ac-WEHD-AFC fluorogenic rate; Potency, µM (doses to about 57.5 µM), actives largely listed as inhibitors; 0.03% of 75,000 active; AID 900
ERK AVP inh = inhibitors of vasopressin-stimulated ERK signaling pathway; 0.99% of 72,000 active; Potency, µM (highest dose often 57.5 µM), actives largely listed as inhibitors; HEK293-V1b, vasopressin-stimulated pERK AlphaScreen; AID 995; also: nearly all actives have a fitted effect of over 55% in size
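HEK293 cells stably expressing V1b receptor, seeded overnight in 1% FBS, were treated with compounds for 30 min at 37C, then stimulated 5 min with 25 nM vasopressin; phospho-ERK read by AlphaScreen SureFire after lysis.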
15-hLO-2 inh = inhibitors of human 15-lipoxygenase 2 (ALOX15B); O15296; purified 15hLO-2, xylenol orange hydroperoxide absorbance; Potency, µM (doses to about 57.1 µM), usual class: inhibitors; 0.56% of 110,000 active; also: nearly all actives have a fitted effect of over 60% in size
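Purified human 15hLO-2 (50 nM final) preincubated with compounds 15 min at room temperature in 25 mM Hepes pH 7.5, 0.01% Triton X-100, then 45 uM arachidonic acid added for 90 min; hydroperoxide detected via ferrous/xylenol orange, 573/405 nm absorbance ratio.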
Each line names hits and unclear results; the compound was inactive in the other large screens; ! = a repeat was not active. Unless noted, calls follow the shape of the dose curve; as a rule, active = well fitted curve in the direction sought with a large enough effect; inconclusive = small, poorly fitted or top-dose-only effect, or another doubt; inactive = no such curve, though single readings can be large; an effect the other way counts as inactive or inconclusive.

CC(C)CNC1=CC(=O)CC(c2ccco2)C1 (stereo unspecified)	ALOX15 inhib 10µM
COc1ccc(NC(=S)NCCc2ccc(Cl)cc2)c(OC)c1	15-hLO-2 inh 25µM (no result: ALOX15 inhib, Casp7 inh, Caspase-1 inhib, ERK AVP inh)
C[C@@H](CN1c2ccccc2Sc2ccccc21)N(C)C	ALOX15 inhib 16µM!
COc1ccc(-c2nc(C#N)c(NCc3ccccc3Cl)o2)cc1OC	none
O=C1CC(Nc2ccccc2)C(=O)N1c1ccc(N2CCOCC2)cc1 (stereo unspecified)	none
COc1cc(OC)cc(C(=O)NCCN2CCOCC2)c1	ALOX15 inhib 10µM
CCCCC[C@H](O)c1cccc(OCc2ccc3ccccc3n2)c1	ERK AVP inh inconclusive
COc1ccc(N2CSC3=C(C#N)C(c4cccs4)CC(=O)N3C2)cc1 (stereo unspecified)	ALOX15 inhib inconclusive, Caspase-1 inhib inconclusive, 15-hLO-2 inh 20µM
CCSC1=C(C#N)C(c2ccc(F)cc2)CC(=O)N1 (stereo unspecified)	none (no result: ALOX15 inhib, Casp7 inh, Caspase-1 inhib, ERK AVP inh)
CCc1ccc(C2CC(=O)N3CN(c4ccccc4)CSC3=C2C#N)cc1 (stereo unspecified)	ALOX15 inhib 2.5µM, Casp7 inh inconclusive, 15-hLO-2 inh 7.9µM
COc1ccc(NC(=O)Nc2ccc3c(c2)N(C)C(=O)CS3)cc1OC	ERK AVP inh 25.1µM (no result: 15-hLO-2 inh)
CN(C)c1ccc(-c2cncnc2-n2ccnc2)cc1	ALOX15 inhib inconclusive, ERK AVP inh 16µM
O=C1c2ccccc2S(=O)(=O)N1CC(O)Cn1ccc2ccccc21 (stereo unspecified)	none
Nc1nc2c(s1)CCc1c-2cnn1-c1ccccc1	ALOX15 inhib 2.5µM, Caspase-1 inhib inconclusive, ERK AVP inh 25µM, 15-hLO-2 inh 1µM
CCNc1ncc2ncc(=O)n(C3CC3)c2n1	Casp7 inh inconclusive (no result: Caspase-1 inhib)
CCN(CC)CCn1c(-c2ccccc2)nc2c(NCCO)nc(C)nc21	none
N#Cc1cccc(NC(=O)CSc2ccccc2)c1	ERK AVP inh inconclusive
CC(C)(C)n1nnnc1CN(Cc1ccco1)Cc1cc2cc3c(cc2[nH]c1=O)OCO3	none
N#CCCn1c(=O)c(-c2cccs2)nc2cnc(N3CCOCC3)nc21	Casp7 inh inconclusive, Caspase-1 inhib inconclusive, ERK AVP inh inconclusive
COc1ccc2[nH]cc(CCNc3cc(-c4ccccc4Cl)ncn3)c2c1	ALOX15 inhib inconclusive, ERK AVP inh inconclusive
COc1cccc(Nc2ncc3nc(CCc4ccccc4)c(=O)n(C)c3n2)c1	Casp7 inh inconclusive (no result: Caspase-1 inhib)
O=C1C=C(NCc2ccc(Cl)cc2)CC(c2ccco2)C1 (stereo unspecified)	none
COc1ccc(Oc2ncc3nc(-c4cccc(C#N)c4)c(=O)n(C)c3n2)cc1	none
CCCCCCSC1=C(C#N)C(c2ccc(O)cc2)CC(=O)N1 (stereo unspecified)	ALOX15 inhib 20µM, ERK AVP inh 16µM
COc1cccc(-c2ccc3ncnc(NCc4ccccc4OC)c3c2)c1	ALOX15 inhib inconclusive, ERK AVP inh inconclusive
CC1CCCCN1C(=O)CSc1nc2ccsc2c(=O)n1Cc1ccccn1 (stereo unspecified)	ERK AVP inh 25µM (no result: 15-hLO-2 inh)
CCC(c1ccc(O)cc1)C(CC)c1ccc(O)cc1 (stereo unspecified)	ALOX15 inhib inconclusive, 15-hLO-2 inh inconclusive
CC(=O)OC1CC(OC(C)=O)[C@]2(C)C(CC(=O)[C@]3(C)C2CC[C@@]2(C)C(C(=O)O)OC(=O)C4OC423)C1(C)C (stereo partly specified)	none
Cc1csc(NC(=O)CSCC(=O)Nc2ccccc2)n1	ERK AVP inh 32µM
CCCc1cc(C(=O)Cc2ccc(F)cc2)c(O)cc1O	none (no result: ALOX15 inhib, Casp7 inh, Caspase-1 inhib, ERK AVP inh)
Cc1ccc(-c2ccc(/C=N/N3C(=O)C4C5C=CC(CC5)C4C3=O)o2)c([N+](=O)[O-])c1 (stereo unspecified)	none (no result: ALOX15 inhib, Casp7 inh, Caspase-1 inhib, ERK AVP inh)
Nc1cc(-c2ccncc2)c[nH]c1=O	ALOX15 inhib 13µM, Caspase-1 inhib inconclusive
Cc1ccc(C)c2[nH]c(=O)c(CN(Cc3ccc4c(c3)OCO4)Cc3nnnn3Cc3ccco3)cc12	ALOX15 inhib 25µM, Caspase-1 inhib inconclusive
c1ccc(CCN2CCN(c3ncnc4c3cnn4-c3ccccc3)CC2)cc1	ERK AVP inh 15.8µM
NS(=O)(=O)c1ccc(N=Nc2ccc[nH]c2=O)cc1	ALOX15 inhib 3.16µM
Cc1cccc(CNc2ncnc3ccc(-c4cccc(NS(C)(=O)=O)c4)cc23)c1	ERK AVP inh 25µM
COc1ccc(-c2nc(C#N)c(NCCc3ccccc3)o2)cc1	ERK AVP inh 15.8µM (no result: 15-hLO-2 inh)
